# High-throughput results: PubChem BioAssay, National Center for Advancing Translational Sciences (NCATS)
# D1 ag – Allosteric Agonists of the Human D1 Dopamine Receptor: qHTS; D(1A) dopamine receptor (Homo sapiens), P21728; HEK293 T-REx D1 cells, calcium flux, agonist mode; activation, % at 2 µM; 1% of 360,000 active; AID 504660, 2011; also: 0% is about no effect
# Target sequence (P21728 whole entry, looked up): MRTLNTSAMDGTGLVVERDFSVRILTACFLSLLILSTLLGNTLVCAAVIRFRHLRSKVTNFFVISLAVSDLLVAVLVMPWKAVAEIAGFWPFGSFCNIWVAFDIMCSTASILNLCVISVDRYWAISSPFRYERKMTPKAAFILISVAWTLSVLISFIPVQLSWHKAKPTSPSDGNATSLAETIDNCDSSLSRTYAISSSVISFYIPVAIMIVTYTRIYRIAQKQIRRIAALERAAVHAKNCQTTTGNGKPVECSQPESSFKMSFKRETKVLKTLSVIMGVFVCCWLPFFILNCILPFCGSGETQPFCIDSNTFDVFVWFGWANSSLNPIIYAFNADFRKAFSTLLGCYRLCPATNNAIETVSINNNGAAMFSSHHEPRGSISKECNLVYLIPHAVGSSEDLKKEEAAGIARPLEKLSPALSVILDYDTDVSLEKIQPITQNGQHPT
#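 Inducible HEK293 T-REx D1 cells, force-coupled to calcium signalling, were plated at 4000 cells/well with tetracycline and held overnight at 30 C. After no-wash calcium dye loading, compound-evoked calcium rise over 180 s flagged agonists.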
# D1 potentiator – Potentiators of Human D1 Dopamine Receptor: qHTS; D(1A) dopamine receptor (Homo sapiens), P21728; potentiation, % at 10 µM; 0.036% of 360,000 active; HEK293 TREx D1 cells, calcium flux, dopamine EC20 potentiation; AID 504651, 2011; in the data active = potentiation above about 30%; also: 0% is about no effect
# D1 antag – Antagonist of Human D 1 Dopamine Receptor: qHTS; D(1A) dopamine receptor (Homo sapiens), P21728; HEK293 TREx D1 cells, calcium flux, dopamine EC80; active compounds read low; activity change, negative = inhibition, % at 10 µM; 3.2% of 360,000 active; in the data active = activity change below about -30%; also: % is scaled to controls: 0 for no effect and ±100 for the full control effect
#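 Tetracycline-induced HEK293 Trex D1 cells, force-coupled to calcium, dye-loaded; compounds added and read 180 s, then EC80 dopamine added and calcium flux tracked kinetically another 180 s.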
# TRHR enhancer – qHTS for Small Molecule Agonists and Allosteric Enhancers of Human TRH Receptor: Primary Screen for Enhancers. TRHR cells, fluo-8 calcium fluorescence, EC20 TRH enhancement. enhancement, % at 2 µM. 0.66% of 360,000 active. AID 493056, 2011; in the data active = enhancement above about 30%; also: 0% is about no effect
#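 TRHR-expressing cells loaded with fluo-8 calcium dye were read kinetically (ex 480/em 530) during compound addition, then stimulated with an EC20 of TRH (10 nM final). Enhancement of the Gq-mediated intracellular calcium response was scored.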
# TRHR agonist – qHTS for Small Molecule Agonists and Allosteric Enhancers of Human TRH Receptor: Primary Screen for Agonists. TRHR cells, calcium flux fluo-8, FDSS agonist mode. 0.18% of 360,000 active. AID 493084, 2011. activation, % at 2 µM; also: 0% is about no effect
#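 Steps: seed TRHR cells overnight; add fluo-8 no-wash Ca dye, RT 30 min–1.5 h; record 10 s baseline; pin-transfer compounds; monitor fluorescence 1 cycle/s for the agonist window. Calcium increases flag candidate agonists.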
# * = called active by the depositor; . = no result given; ! = not confirmed by another sample. In the library only some 4.7% were active in any assay of this set; here they are far more common. Rule as the data show it, unless noted: active = activation above about 30%; inactive = the rest.
SMILES,D1 ag,D1 potentiator,D1 antag,TRHR enhancer,TRHR agonist
COc1ccc(CCNC(=O)CCC(=O)N2CC(C)Oc3ccc(Cl)cc32)cc1OC (centres undefined),-0.7,-7.9,-57.6*,1.3,-0.7
COc1ccccc1C(=O)Nc1ccc(S(=O)(=O)Nc2nccs2)cc1,4.3,.,-30.9*,0.9,0.6
CC(C(=O)NCCSCc1cccc(Cl)c1)N(c1ccccc1)S(C)(=O)=O (centres undefined),15.6,-6.6,-32.2*!,-0.7,-0.4
COc1ccc(NC(=S)NC(=O)/C=C/c2ccccc2)cc1,0.8,9.4,6.2,-3.5,-0.1
Cc1cc(C)c(OCCN2CCCC2)c(Cl)c1,4.7,4.2,-59.5*,-1.7,0.1
CC(=O)NC(c1ccc([N+](=O)[O-])cc1)c1c(O)ccc2ccccc12 (centres undefined),15.9,-7.7,-24.3,-4.3,0.0
COc1ccc(CNC(=O)COC(=O)CO/N=C(\C)c2ccc3c(c2)OCO3)cc1,-1.1,-6.0,-33.1*,7.8,-1.4
COc1ccc2nc(C)cc(NCc3ccc(F)cc3)c2c1,84.8*,-1.2,-5.4,3.9,-1.1
O=[N+]([O-])c1c(NCCO)cc(N2CCCCCC2)c2nonc12,6.1,-1.9,-43.2*,5.3,-0.7
CCN(C(=O)Cn1nc(Cc2ccncc2)c2ccccc2c1=O)c1cccc(Cl)c1,-0.1,-1.5,-83.4*,-0.4,-0.9
Cc1cc2oc(=O)cc(CN3CCN(S(=O)(=O)c4cccs4)CC3)c2cc1C,2.0,-5.8,-44.0*,-4.8,-0.3
CC1=C(C(=O)Nc2cc(Cl)ccc2C)C2(CCCCC2)OC1=O,32.3*,1.4,14.6,7.4,0.2
O=S(=O)(c1ccc2c(c1)OCCO2)N1CCN(S(=O)(=O)c2ccc(Br)cc2F)CC1,-0.5,2.1,-1.2,2.7,0.2
Cc1cc(C)n2nc(SCC(=O)Nc3ccc(S(=O)(=O)N(C)C)cc3)nc2n1,5.1,-2.5,-39.1*,1.1,-0.4
CCOC(=O)C(Cc1ccccc1)C(=O)Nc1cccc(C)c1 (centres undefined),-0.8,6.4,-2.6,31.1*,-0.8
CN1CCC(Oc2ccc(Sc3ccccc3)cc2)CC1,77.7*,-8.8,-27.6,0.8,1.7
O=C(Nc1sc2c(c1C(=O)NCc1ccco1)CCCC2)c1cc(=O)c2cc(Cl)ccc2o1,2.7,0.8,2.2,-11.6,0.8
Clc1ccc2c(c1)CNc1c(ncnc1N1CCOCC1)O2,3.0,-9.4,-42.8*,-0.1,-0.7
C=CCN1C(=O)C2(NC(=O)c3ccccc3N2)c2ccccc21 (centres undefined),0.8,-1.3,8.4,19.5,0.9
O=C(NCc1ccccc1CN1CCCC1)c1cccc(S(=O)(=O)N2CCCC2)c1,3.3,-1.5,-12.7,7.0,0.4
O=C(Nc1nnc(S(=O)(=O)N2CCCc3ccccc32)s1)c1ccccc1Br,-0.7,-1.6,14.2,-4.6,-0.2
CCOC(=O)c1cccc(NC(=O)NCc2cccn2Cc2ccccc2)c1,14.4,-5.9,-18.2,5.6,-0.5
COc1ccc(NC(=O)c2nnn(Cc3ccccc3C)c2N)c(OC)c1,5.4,0.6,-0.2,5.8,1.2
Oc1ccccc1C1C=C(c2ccc3c(c2)OCO3)NC(c2cccc(Br)c2)N1 (centres undefined),20.7,-4.7,-30.0,1.3,-0.1
CCOc1cc(/C=N\NC(=O)c2ccc(NC(=O)CC)cc2)ccc1OC(=O)c1ccccc1,4.8,-11.0,-57.3*,4.4,0.3
SMILES,D1 ag,D1 potentiator,D1 antag,TRHR enhancer,TRHR agonist
CCn1c(SCC(=O)c2cc(C)ccc2C)nc2cc(S(=O)(=O)N3CCOCC3)ccc21,4.1,1.9,15.6,-5.6,-0.2
COc1cccc(N2C(=O)N(Cc3ccc(C#N)cc3)c3ccccc3S2(=O)=O)c1,7.0,1.9,-27.4,2.0,0.8
COc1ccc(C(=O)Nc2n[nH]c(-c3ccncc3)n2)cc1,3.6,-3.4,-47.1*,1.2,0.1
CS(=O)(=O)N1CCC(C(=O)Nc2ccc(Cl)c(Cl)c2)CC1,19.8,-4.8,-59.0*,-12.2,4.2
Cc1ccc(NC(=O)COC(=O)c2ccc(CN3CCCC3=O)cc2)c(Cl)c1,13.2,.,-44.5*,-2.1,-0.1
COC1=C/C(=C/c2c(N)n3nc(-c4ccc(C)cc4)sc3nc2=O)C=CC1=O,7.5,-3.5,14.3,0.0,5.1
COc1ccccc1NC(=O)C1=C(C)Nc2nnnn2C1c1cc(Br)c(O)c(OC)c1 (centres undefined),2.7,-5.2,6.3,2.0,1.2
CCOC(=O)c1ccc(NC(=O)CCc2c(C)nc3c(-c4ccc(F)cc4)c(C)nn3c2C)cc1,1.7,-4.0,-1.6,11.7,0.5
CC(=O)c1ccc(NC(=O)CSc2nnc(Cn3cnc4ccccc43)o2)cc1,0.1,-1.6,-1.7,-2.8,-0.6
Cc1ccc2oc(C(=O)Nc3sc4c(c3C(=O)NCc3cccnc3)CCCC4)cc(=O)c2c1,2.2,-1.2,-5.6,-1.4,-0.4
CN(C)CCCN(C(=O)CCc1ccccc1)c1nc2ccc(F)cc2s1,31.5*,-6.8,-6.0,0.3,4.2
Fc1ccc(/C=C\c2nccc3c2[nH]c2ccccc23)cc1,-0.2,-3.5,-5.0,2.6,0.1
Cc1ccc(NC(=O)CC2SC(=NCC3CCCO3)NC2=O)cc1Cl (centres undefined),-1.2,-10.2,-1.2,-7.2,-0.2
O=C(Nc1ccccc1)N(CCCN1CCOCC1)Cc1ccccc1F,1.8,-1.4,-21.2,-1.9,0.2
NS(=O)(=O)c1ccc(CCNCc2cc(Cl)ccc2OCc2ccccc2)cc1,56.5*,-6.1,-5.7,-1.6,-0.1
Cc1ccc(Cl)cc1NC(=O)c1oc2ccc(S(=O)(=O)N3CCC4(CC3)OCCO4)cc2c1C,-2.8,-1.8,-9.0,-5.0,0.5
OCC1(CCOc2ccccc2)CCN(Cc2ccccc2C(F)(F)F)CC1,9.0,0.0,4.0,-0.8,0.7
O=C(NCc1ccccc1)C1=C[C@H](c2ccc(Br)cc2)C[C@H](OCc2ccc(CO)cc2)O1,32.4*,-2.8,1.8,-6.0,-0.6
COc1ccc(NC(=O)/C(C#N)=C\c2ccc(N3CCOCC3)o2)cc1,212.9*,-0.1,-20.4,0.6,74.6*
Cc1cc(F)ccc1S(=O)(=O)NCC(c1ccco1)S(=O)(=O)c1cccs1 (centres undefined),10.0,-1.1,.,5.5,-0.2
CCN1CCN(CCNC(=O)c2ccc(/C=C3/Sc4ccccc4N(Cc4ccccc4C)C3=O)cc2)CC1,39.6*,-14.0,-21.3,18.4,8.2
O=C(CCNC(=O)Cn1ccc2ccccc2c1=O)NCCCN1CCOCC1,1.0,3.9,16.1,-10.2,-0.6
CC(CNC(=O)c1cc2ccccn2n1)c1ccccc1 (centres undefined),0.3,-4.7,-6.4,-1.9,-0.4
CN(C)CCCn1c(SCC(=O)N2c3ccccc3Sc3ccccc32)nc2ccccc2c1=O,37.8*,-2.6,-14.8,3.5,0.9
